Results filed as inconclusive are left out. Activity calls are given as the source filed them. The call rests on the fitted dose curve; in most records, active means well fitted cell-killing curve with a large enough effect; inconclusive means small, poorly fitted or top-dose-only effect, or effect the other way; inactive means no such curve, though single readings can be large or run the other way.
Assay: Quantitative High-Throughput drug screen in 47 multiple myeloma cell lines against the NCATS MIPE library collection: EJM_DSMZ cell viability assay (AID 1918926; further: nearly all actives have a fitted effect of over 30% in size;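 on viability, % of control: 100% = DMSO-only wells and 0% = media-only wells without cells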)
Conditions: EJM myeloma cell viability, CellTiter-Glo ATP, 48 h; series mostly up to 45.8 µM; viability, % of control: at the top concentration
Method in brief: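 Primary qHTS used for cherry-picking: cells at 500/well, library compounds for 48 h (37C, 5% CO2), luminescent ATP assay.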
Potency means the concentration at half of the fitted maximal effect.

SMILES	viability, % of control	Potency
CC(C)N(CCNC(=O)CN1CCCC1=O)C(C)C	107% (inactive)	–
CC[C@@]1(O)C(=O)OCc2c1cc1n(c2=O)Cc2cc3ccccc3nc2-1	–	0.209 µM (active)
CCOC(=O)c1c(C(C#N)=CN)c2ccc(Cl)c(Cl)c2n1C	92.8% (inactive)	–
COc1ccc2c(c[n+](C)c3c4cc5c(cc4ccc23)OCO5)c1OC	–	2.96 µM (active)
O=S(=O)(CC1CS1)c1ccc(Oc2ccccc2)cc1 (configuration not stated)	–	20.9 µM (active)
C[C@@H]1[C@H](O)[C@@H](C)C=CC=CCCC=CC=CC=CC=C[C@H](O[C@H]2O[C@@H](C)[C@H](O)[C@@H](N)[C@@H]2O)CC2O[C@](O)(C[C@@H](O)[C@H](O)CC[C@@H](O)C[C@@H](O)C[C@@H](O)CC(=O)O[C@H]1C)C[C@H](O)[C@H]2C(=O)O	106% (inactive)	–
CO[C@H]1CCC(O[C@H]2C[C@H]([C@]3(C)CC[C@]4(C[C@H](O)[C@@H](C)[C@@H]([C@@H](C)C=C(C)C(=O)[C@H](C)C[C@H](C)C(=O)O)O4)O3)O[C@]3(O[C@@H]([C@H]4O[C@@](O)(CO)[C@H](C)C[C@H]4C)C[C@H]3C)[C@H]2C)O[C@H]1C (some centres not stated)	–	3.32 µM (active)
CCOP(=O)(OCC)C(C)NC(=O)N(CCCl)N=O (configuration not stated)	122% (inactive)	–
C[C@]12CCC(=O)C(O)=C1CC[C@@H]1[C@H]3CCC(=O)[C@@]3(C)CC[C@@H]12	76.6% (inactive)	–
O=C(N[C@H]1CN2CCC1CC2)c1ccc(Cl)cc1	102% (inactive)	–
COc1ccc2c(c1)CN(C)CC2c1ccc(Cl)c(Cl)c1 (configuration not stated)	–	18.7 µM (active)
CCNC(=O)C[C@@H]1N=C(c2ccc(Cl)cc2)c2cc(OC)ccc2-n2c(C)nnc21	–	1.05 µM (active)
